# A selection: hits, their analogues and other compounds. The true share with any hit is near 4.9%.
# HSP90 refold inh: HSP90 inhibitors, primary screen, cell lysate, luminescence. Heat shock protein HSP 90 (rabbit reticulocyte lysate; luciferase refolding). Rabbit reticulocyte lysate, luciferase refolding luminescence, 3 h. inhibition, % at 5.6 µM. hit rate 0.91% among 290,000;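 active means inhibition above the screen-wide mean plus 3 SD, computed separately per campaign, cut at about 16% in these data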;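 further: 0% = DMSO wells and 100% = 60 µM geldanamycin wells; inhibitors lower the luminescence because luciferase stays unfolded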
# Platelet DG rel: inhibitors of platelet dense granule secretion, primary screen, cell-based, MLPCN, human platelets | human platelet-rich plasma, SFLLRN dense granule ATP release, luminescence | inhibition, %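 (compounds screened at 7.5 µM in platelet-rich plasma)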 | hit rate 0.22% among 300,000 | AID 1663, 2009;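 active means mean replicate score, as percent of positive control, at or above 50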
# HSF-1 act: HSF-1 activators, primary screen, NIH3T3-HGL cells, MG132 stress, luminescence, single point | NIH3T3-HGL HSF-1 luciferase reporter, 8 h; 100% = twice DMSO control signal | hit rate 1.7% among 300,000 | activation, % at 9 µM;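 active means mean replicate activation of at least 50% with a set share of replicates each reaching 50%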;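 further: 0% = median of the neutral control wells and 100% = twice that signal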
# MPTP block: mitochondrial permeability transition pore inhibitors, primary screen, biochemical, isolated mouse mitochondria, absorbance; AID 602449, 2012; inhibition, % at 10 µM; Ca2+ swelling absorbance, 30 min; hit rate 1.4% among 360,000;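 active means inhibition of 50% or more, scaled per plate between neutral and stimulator controls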;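 further: 0% = DMSO wells given calcium and 100% = 1 mM EGTA wells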
# dFosB activator: activators of delta FosB homodimer, primary screen, biochemical, fluorescence polarization, TAMRA-CDK5 oligo, single point. Protein FosB (Mus musculus), P13346. purified delta FosB; percent of positive-control signal above neutral wells. activation, % at 25 µM. hit rate 0.99% among 340,000;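 active means mean activation above about 17%, with every replicate also reaching it, limit read from the data, passing the limit was not always enough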
# Target sequence (P13346 whole entry, looked up): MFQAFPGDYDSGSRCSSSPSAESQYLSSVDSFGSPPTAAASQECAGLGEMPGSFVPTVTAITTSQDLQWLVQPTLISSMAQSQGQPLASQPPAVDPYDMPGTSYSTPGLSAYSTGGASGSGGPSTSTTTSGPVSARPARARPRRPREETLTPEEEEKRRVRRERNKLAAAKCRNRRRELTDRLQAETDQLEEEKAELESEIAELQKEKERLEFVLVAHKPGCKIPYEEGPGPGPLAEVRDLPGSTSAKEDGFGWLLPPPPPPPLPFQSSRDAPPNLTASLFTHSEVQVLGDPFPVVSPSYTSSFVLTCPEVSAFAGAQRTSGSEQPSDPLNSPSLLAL
# HSF1 inh: HSF1 inhibitors in luciferase reporter cells, primary screen, cell-based, NIH3T3, luminescence. NIH3T3-HGL HSE-luciferase, MG132-induced, luminescence 8 h; stronger effect = lower value. activity change, negative = inhibition, % at 7.5 µM (by protocol). hit rate 0.77% among 300,000. AID 2098, 2009;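 active means more than half of replicate wells show activity change below -50%, luminescence cut by over half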;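 further: luciferase reports HSF-1 transcriptional activity via heat shock element; 0% = median of DMSO wells and -100% = zero luminescence signal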
# * marks the source's active call; other numbers are inactive results; ? = inconclusive; · = not tested or not shown.
SMILES,HSP90 refold inh,Platelet DG rel,HSF-1 act,MPTP block,dFosB activator,HSF1 inh
COC(=O)c1cccc(Cn2nc(C)c([N+](=O)[O-])c2C)c1,-4,9,23,1,-3,5
O=C(COC(=O)Cn1cnc2ccccc21)Nc1cc2c(cc1Cl)C(=O)c1ccccc1C2=O,-3,-1,74*,2,-21,52
COc1ccc(C(=O)Nc2ccccc2C(=O)N/N=C/c2ccco2)cc1,9,78*,-27,0,?,-21
COC(=O)c1ccsc1NC(=O)c1ccccc1,-2,15,3,0,-12,5
Cc1ccc(-c2nc3ccccc3s2)cc1NC(=S)NC(=O)/C=C/c1ccco1,-3,-4,65*,-2,-7,46
O=C(CSc1ccccc1C(=O)O)c1ccccc1,-3,1,14,-2,3,9
CCN(CC)Cc1cc(Nc2c3ccccc3nc3c4ccccc4n(C)c23)cc(CN(CC)CC)c1O,·,·,·,2,66*,·
Cc1ccc(NC2=NC3(CCCC3)N=C(N)N2)c(C)c1,3,-7,83*,-1,-12,66
COc1ccc(C)cc1Nc1n[n+](-c2ccccc2)c(-c2ccc(OC)c(OC)c2OC)s1,-3,2,-14,34,-9,-4
Cn1c(=O)c([N+](=O)[O-])c(Cl)c2ccccc21,2,-9,-74,-2,1,-73*
CCOC(=O)c1c(C)[nH]c(C(=O)C(C)OC(=O)c2oc3ccccc3c2COC)c1C (stereo not drawn),-1,73*,-12,0,-2,-4
CC(C)CNC(=O)NC(=O)COC(=O)C1CSC2(c3ccc(F)cc3)CCC(=O)N12 (stereo not drawn),0,2,-4,1,-5,-3
CC(=O)OC(C(=O)Nc1ccccc1C)C(OC(C)=O)C(OC(C)=O)C(OC(C)=O)C(=O)Nc1ccccc1C (stereo not drawn),2,·,·,·,·,·
CC(NC(=O)Cc1ccc(S(=O)(=O)N2CCOCC2)s1)c1ccc(Br)cc1 (stereo not drawn),·,·,·,0,-3,·
CSc1cccc(NC(=S)N(CCCN2CCCC2)Cc2cccn2Cc2ccc(Cl)cc2)c1,5,-3,7,1,27*,5
O=C(Nc1nnc(CCc2ccccc2)s1)c1ccccc1,6,-6,51*,0,-4,17
CCCC(=O)Nc1ccc(C#Cc2ccccc2)cc1,-4,9,61*,18,-2,28
O=[N+]([O-])c1ccc(S(=O)(=O)c2ccccc2)nc1,4,0,-96,0,4,-96*
CC(=O)n1cc(N(C(=O)CCl)c2ccc([N+](=O)[O-])cc2)c2ccccc21,7,11,75*,2,4,61
COC(=O)c1ccccc1NC(=O)Nc1cccs1,-2,-3,66*,0,3,32
CCOC(=O)/C(C#N)=C/c1c(N2CCN(c3ccccc3)CC2)nc2ccccn2c1=O,5,1,93*,-1,-15,56
CSc1nc2nccc(/C=C\c3ccccc3)n2n1,-6,-2,56*,3,-17,36
O=C1C2CC=CCC2C(=O)N1c1cccc(OS(=O)(=O)c2ccc3ccccc3c2)c1 (stereo not drawn),2,-9,2,24,-6,0
CN1CCN(c2ccc(NC(=O)c3ccc(Oc4ccccc4)cc3)cc2)CC1,-4,-12,13,-1,-2,-1
CN1C2=C(C#N)C(c3ccccc3)(C(F)(F)F)NC(=O)N2c2ccccc21 (stereo not drawn),2,1,26,4,-3,18
SMILES,HSP90 refold inh,Platelet DG rel,HSF-1 act,MPTP block,dFosB activator,HSF1 inh
O=C(Nc1ccc(NC(=O)c2cccs2)c(Cl)c1)c1cccs1,0,12,69*,0,-3,30
Cc1ccc(S(=O)(=O)N2[C@H](c3ccc(Cl)cc3)CC(=O)[C@@H]3CN(S(=O)(=O)c4ccccc4C)[C@H](c4ccc(Cl)cc4)C[C@@H]32)cc1,·,·,·,20,·,·
CCOC(=O)C1=C(COC(=O)c2ccc(Cl)nc2)NC(=O)NC1C (stereo not drawn),·,·,·,-1,-10,·
Cc1cc(C)c(C#N)c(Nc2ccc(F)cc2)n1,0,3,1,0,3,-6
C(=N\Nc1nc2ccccc2[nH]1)/c1ccncc1,13,8,-4,0,1,-13
O=S(=O)(N1CCCCC1)n1nnc2ccccc21,-1,-3,-64,1,0,-53*
O=C(CC(=O)c1ccccc1)Nc1cccnc1,-3,4,-6,1,2,4
Cc1ccc(-c2nn[nH]n2)o1,1,6,-70,0,-4,-58*
Cn1c(O)c(N=NC(=O)c2ccccc2O)c2ccccc21,0,2,20,-1,6,23
CCOC(=O)c1c(C)[nH]c(C)c1S(=O)(=O)N1CCN(c2ccc(F)cc2)CC1,-2,-4,63*,0,-8,28
O=C(Nc1ccc2c(c1)OCO2)c1ccccc1,9,10,58*,-1,-5,21
CC(=O)OC[C@H]1O[C@@H](Oc2cc3ccc(=O)oc3cc2OC(C)=O)[C@H](OC(C)=O)[C@@H](OC(C)=O)[C@@H]1OC(C)=O,·,·,·,0,-11,·
COC(=O)c1ccccc1NC(=O)CSc1nnc(C(CO)NC(=O)c2ccccc2)n1C (stereo not drawn),0,0,-77,-1,-9,-71*
O=C(CCCCCN1C(=O)c2ccccc2C1=O)Nc1ccc2c(c1)OCCO2,5,2,-19,-3,-3,-2
CC(=O)ON=C1C=CC(=C(C#N)c2ccccc2)C=C1,·,·,·,2,·,·
O=C(COc1ccccc1)Nc1nnc(S(=O)(=O)N2CCCCCC2)s1,1,-20,-78,0,-12,-71*
COc1cc(/C=C/C(=O)OCC(=O)Nc2c(C)n(C)n(-c3ccccc3)c2=O)cc(OC)c1OC,·,·,·,0,-1,·
O=C(c1ccccc1)C(Nc1cccc([N+](=O)[O-])c1)c1ccccc1 (stereo not drawn),·,·,·,1,-9,·
COc1ccc(C2c3ccc(O)cc3Oc3ncn(CCCO)c(=N)c32)cc1 (stereo not drawn),-2,4,51*,1,-12,21
CCOC(=O)/C(C#N)=C1\SS/C(=C(/C#N)C(=O)OCC)S1,5,3,17,·,·,-3
CCOc1ccc2nc(NC(=O)COC)sc2c1,1,2,41,-1,3,24
COc1cccc2c1C(=O)c1c(O)c3c(c(O)c1C2=O)C[C@@](O)(C(=O)CO)C[C@@H]3O[C@H]1C[C@H](N)[C@@H](O)[C@H](C)O1,·,1,-72,10,-361,-75*
CC(=O)Nc1ccccc1OCC(=O)NC1CCCCC1C (stereo not drawn),·,·,·,0,-1,·
CCOc1ccc(C(=O)NCC(=O)OCc2c(F)cccc2Cl)cc1,2,17,20,0,-5,11
OC(CNCCc1ccc(C(F)(F)F)cc1)COC(c1ccccc1)c1ccccc1 (stereo not drawn),9,-4,34,4,-2,11

# Screening results from PubChem.
